# Results taken from PubChem BioAssay (NCATS).
# Unmarked numbers belong to inactive results. Inconclusive results are not listed. Calls of active or inactive are those of the source. Unless noted, the call rests on the fitted dose curve; in most records, active means well fitted curve in either direction with a large enough effect (not every such curve was filed as active); inconclusive means small, poorly fitted or top-dose-only effect, or another doubt; inactive means flat fitted curve, though single readings scatter.
# What was measured:
# [1] = target: Lysosomal acid glucosylceramidase (Homo sapiens) (UniProt P04062); test: Glucocerebrosidase-p2 (AID 348; in the data active means potency below about 10 µM; further: potency means the concentration at half of the fitted maximal effect); settings: purified GBA, blue fluorogenic substrate, 40 min
# Sequence of Lysosomal acid glucosylceramidase (Homo sapiens) (P04062 whole entry, looked up): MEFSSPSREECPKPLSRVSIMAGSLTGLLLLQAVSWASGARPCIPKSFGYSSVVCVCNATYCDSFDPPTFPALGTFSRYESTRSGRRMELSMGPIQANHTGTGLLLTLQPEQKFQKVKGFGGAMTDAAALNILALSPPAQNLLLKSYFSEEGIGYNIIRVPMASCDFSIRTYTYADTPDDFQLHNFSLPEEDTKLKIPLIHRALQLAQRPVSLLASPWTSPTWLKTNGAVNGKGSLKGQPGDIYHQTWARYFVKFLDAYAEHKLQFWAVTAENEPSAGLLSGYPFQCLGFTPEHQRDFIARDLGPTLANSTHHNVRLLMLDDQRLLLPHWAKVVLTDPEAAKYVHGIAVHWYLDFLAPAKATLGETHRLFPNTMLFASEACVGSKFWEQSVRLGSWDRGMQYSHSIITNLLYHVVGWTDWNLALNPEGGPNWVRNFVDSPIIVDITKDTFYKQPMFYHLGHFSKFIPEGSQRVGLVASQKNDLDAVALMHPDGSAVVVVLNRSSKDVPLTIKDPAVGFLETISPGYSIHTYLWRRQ
# Outline: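 Normal human glucocerebrosidase (0.2 nM) with blue fluorogenic substrate (80 uM final) in citrate/phosphate pH 5.9 with 10mM sodium taurocholate, 0.01% tween-20; 40 min RT, NaOH/glycine stop; fluorescence Ex 365/Em 440; AC50 from a titration from 0.6 nM upwards.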
# [2] = AP1 Signaling Pathway (AID 357); settings: ME-180 AP-1-bla reporter, EGF-induced, beta-lactamase ratio, 5 h; at 7.69 µM (top of the series) unless noted;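 further: ME-180 reporter cells stimulated with EGF at its EC50 level; on the % scale 0 is the no-effect control and ±100 the full control effect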
# Outline: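 AP-1-bla ME-180 cells, Opti-MEM + 0.5% dialyzed FBS, plated overnight 37 °C. Cpd titration + EC50 EGF, 5 h 37 °C. CCF4 2.5 h RT; ex 405, em 460/530 ratio → %activity, AC50.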
# [3] = target: Cytochrome P450 1A2 (Homo sapiens) (UniProt P05177); test: p450-cyp1a2 (AID 410; calls by dose curve; further: potency means the concentration at half of the fitted maximal effect;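 on activity change, negative = inhibition: -100% = full effect of reference inhibitor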); settings: recombinant CYP1A2, luciferin-ME demethylation, luminescence; series mostly up to 11.4 µM
# Sequence of Cytochrome P450 1A2 (Homo sapiens) (P05177 whole entry, looked up): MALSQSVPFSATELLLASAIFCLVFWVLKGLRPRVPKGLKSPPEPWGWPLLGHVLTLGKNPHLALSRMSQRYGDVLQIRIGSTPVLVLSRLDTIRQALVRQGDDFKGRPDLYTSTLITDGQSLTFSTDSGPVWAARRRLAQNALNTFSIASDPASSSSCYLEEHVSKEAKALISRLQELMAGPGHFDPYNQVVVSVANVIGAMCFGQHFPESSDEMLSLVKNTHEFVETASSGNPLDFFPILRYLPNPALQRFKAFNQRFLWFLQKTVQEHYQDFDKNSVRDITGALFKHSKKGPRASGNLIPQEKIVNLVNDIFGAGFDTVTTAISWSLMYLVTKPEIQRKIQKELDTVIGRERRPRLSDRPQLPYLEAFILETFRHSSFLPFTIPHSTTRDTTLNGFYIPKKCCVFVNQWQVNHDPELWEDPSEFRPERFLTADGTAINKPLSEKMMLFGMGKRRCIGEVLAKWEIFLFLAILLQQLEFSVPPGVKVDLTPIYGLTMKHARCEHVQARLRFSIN
# Outline: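 O-Demethylation of luciferin 6' methyl ether by human CYP1A2 is monitored as luciferase luminescence. Substrate sits at Km (100uM); enzyme is 20nM. Values are scaled to 57 uM furafylline as maximal inhibition.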
# [4] = NFAT Signaling Pathway (AID 444); settings: Jurkat NFAT-bla M1, carbachol, beta-lactamase ratio, 5 h; at 7.69 µM (top of the series) unless noted;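 further: carbachol stimulus at about its EC50 of 1 µM final; on the % scale 0 is the no-effect control and ±100 the full control effect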
# Outline: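 Jurkat cells with NFAT-driven β-lactamase reporter and co-expressed M1 receptor, stimulated with carbachol (final 1 uM, ~EC50), compound titration, 5 h at 37 °C. CCF4 loaded 1 h at RT; 460/530 nm ratio gave %activity and AC50.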
# [5] = Stat Signaling Pathway (AID 446); settings: ME-180 (cervical carcinoma) SIE beta-lactamase reporter, IL-6 stimulated, 5 h; at 7.69 µM (top of the series) unless noted;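 further: ME-180 cervical cancer cells given 40 pM IL-6 alongside compound; SIE-controlled beta-lactamase reporter measured as 460/530 nm FRET emission ratio; on the % scale 0 is the no-effect control and ±100 the full control effect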
# Outline: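 Emission at 460 and 530 nm (excitation 405 nm) reports SIE-controlled beta-lactamase in ME-180 cells. Cells received compound with 40 pM IL-6 for 5 hrs at 37 C; data scaled between 300 pM IL-6 and 125 nM JAK-inhibitor controls.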
# [6] = target: Glucocorticoid receptor (Homo sapiens) (UniProt P04150); test: GR-GFP Redistribution (AID 450;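 active means compounds whose dose series gives a full or clear partial fitted curve of increased nuclear translocation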; further: potency means the concentration at half of the fitted maximal effect); settings: U2OS GR-GFP nuclear translocation, laser cytometry, 2 h
# Sequence of Glucocorticoid receptor (Homo sapiens) (P04150 whole entry, looked up, the tested form may be a part): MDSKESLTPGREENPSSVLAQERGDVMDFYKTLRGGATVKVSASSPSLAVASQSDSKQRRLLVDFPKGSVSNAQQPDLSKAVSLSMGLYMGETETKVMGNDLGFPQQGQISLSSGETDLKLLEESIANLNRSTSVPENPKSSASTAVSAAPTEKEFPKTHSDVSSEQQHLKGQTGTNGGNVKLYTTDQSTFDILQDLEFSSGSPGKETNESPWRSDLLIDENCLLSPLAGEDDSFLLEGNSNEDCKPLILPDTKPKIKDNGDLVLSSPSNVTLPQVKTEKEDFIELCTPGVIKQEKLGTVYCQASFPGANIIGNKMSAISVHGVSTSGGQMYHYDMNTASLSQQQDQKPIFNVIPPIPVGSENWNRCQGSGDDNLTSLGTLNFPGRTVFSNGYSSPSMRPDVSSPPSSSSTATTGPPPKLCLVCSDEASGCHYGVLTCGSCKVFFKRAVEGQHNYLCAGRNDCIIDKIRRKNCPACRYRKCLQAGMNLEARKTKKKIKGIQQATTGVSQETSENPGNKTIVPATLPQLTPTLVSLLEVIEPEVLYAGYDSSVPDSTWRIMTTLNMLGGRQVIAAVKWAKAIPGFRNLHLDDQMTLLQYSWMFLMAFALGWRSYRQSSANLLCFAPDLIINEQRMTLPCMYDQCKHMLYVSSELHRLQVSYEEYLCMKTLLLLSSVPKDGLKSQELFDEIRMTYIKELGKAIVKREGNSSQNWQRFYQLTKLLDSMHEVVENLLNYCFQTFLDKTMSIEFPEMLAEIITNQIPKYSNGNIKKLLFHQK
# [7] = target: Glucocorticoid receptor (Homo sapiens) (UniProt P04150); test: GR-EFC Redistribution (AID 451; calls by dose curve; further: potency means the concentration at half of the fitted maximal effect); settings: CHO-K1 GR-EFC translocation, beta-gal luminescence, 2 h
# Outline: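 CHO-K1 cells expressing nuclear EA and GR-ED fragments of b-gal; compounds titrated up to 46 uM final, 2 h at 37 C. GR nuclear translocation read as complemented b-gal luminescence after 1 h RT detection.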
# [8] = target: Mitogen-activated protein kinase 10 (Mus musculus) (UniProt Q61831); test: JNK3 AlphaScreen Assay (AID 530); settings: JNK3 lysate, c-Jun phosphorylation; series mostly up to 11.4 µM;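 further: kinase came from lysate of stimulated human HepG2 cells; signal reports phosphorylation of biotinylated GST-cJun 1-79 at Ser73 with 10 µM ATP; on the % scale 0 is the no-effect control and ±100 the full control effect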
# Outline: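 Activity was read by AlphaScreen after JNK3-containing HepG2 lysate (cytokine pre-activated) phosphorylated biotinylated GST-cJun with 10 uM ATP at room temperature. Phospho-Ser73 cJun antibody with Protein-A acceptor beads provided detection.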
# [9] = target: 3',5'-cyclic-AMP phosphodiesterase 4B (Homo sapiens) (UniProt Q07343); test: qHTS Assay for Inhibitors of PDE-IV (AID 607; active means well fitted activation curve with a large enough effect in the main read-out, with a control signal flat, not every such curve was filed as active; further: % of control where 0% means no effect); settings: HEK293 ACTOne CNG channel cells, membrane potential fluorescence; series mostly up to 22.9 µM
# Sequence of 3',5'-cyclic-AMP phosphodiesterase 4B (Homo sapiens) (Q07343 whole entry, looked up): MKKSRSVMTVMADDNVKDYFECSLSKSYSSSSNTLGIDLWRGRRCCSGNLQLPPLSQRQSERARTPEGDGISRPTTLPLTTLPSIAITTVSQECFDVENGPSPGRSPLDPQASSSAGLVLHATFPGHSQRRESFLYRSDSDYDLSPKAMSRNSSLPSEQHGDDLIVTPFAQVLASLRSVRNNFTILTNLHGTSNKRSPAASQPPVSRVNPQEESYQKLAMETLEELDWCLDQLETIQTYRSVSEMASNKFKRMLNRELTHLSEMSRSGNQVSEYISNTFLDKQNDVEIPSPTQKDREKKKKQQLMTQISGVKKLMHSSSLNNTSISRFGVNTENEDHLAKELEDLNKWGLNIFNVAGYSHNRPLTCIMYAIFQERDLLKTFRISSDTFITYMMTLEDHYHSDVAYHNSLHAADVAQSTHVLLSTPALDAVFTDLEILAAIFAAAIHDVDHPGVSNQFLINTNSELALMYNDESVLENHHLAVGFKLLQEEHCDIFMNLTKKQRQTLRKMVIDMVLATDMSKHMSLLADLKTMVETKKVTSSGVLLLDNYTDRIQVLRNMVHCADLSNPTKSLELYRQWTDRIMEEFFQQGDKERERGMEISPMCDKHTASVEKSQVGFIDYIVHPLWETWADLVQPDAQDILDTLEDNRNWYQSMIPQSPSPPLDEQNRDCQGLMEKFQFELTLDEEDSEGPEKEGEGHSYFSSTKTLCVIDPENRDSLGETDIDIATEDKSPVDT
# Outline: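 The readout is membrane depolarisation from a cAMP-sensing CNG channel, detected with a potential dye at ex 535/em 590. Cells were HEK293-derived (endogenous PDE-IV) at 1000 cells/well, titrated up to 22.9 uM final.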
SMILES,Potency [1] [µM],"activity change, negative = inhibition [2] [%]",Potency [3],"activity change, negative = inhibition [4] [%]","activity, negative = inhibition [5] [%]",Potency [6] [µM],Potency [7] [µM],Potency [8],Potency [9],"activity change, negative = inhibition [3]"
NNC(=O)[C@@H](O)[C@H](O)[C@H](O)CO,> 11.4,2.85,inactive,10.5,2.62,> 46,> 9.22,inactive,inactive,
NCCNCC1CCNCC1,> 11.4,2.94,,8.35,3.5,> 46,> 9.22,inactive,inactive,-3.6% [at 2.29 µM]
CC1=C[N+](=O)c2ccccc2[N+]1=O,> 11.4,5.1,6.31 µM (active),13.8,0.919,> 46,> 9.22,inactive,inactive,
CC(CCN)(CCN)[N+](=O)[O-],> 11.4,10.4,inactive,9.23,5.23,> 46,> 9.22,inactive,inactive,
O=C(O)CNCCc1ccccc1,> 11.4,7.75,inactive,-3.02,4.05,> 46,> 9.22,inactive,inactive,
Cc1ncc(CN=Cc2ccc(Cl)cc2)c(N)n1,> 11.4,-0.312,5.01 µM (active),23.1,3.08,> 46,> 9.22,inactive,inactive,
O=C(O)c1ccccc1/C=N\N=C1c2ccccc2-c2ccccc21,> 11.4,20.6,0.316 µM (active),7.67,-13.9,> 46,> 9.22,inactive,inactive,
O=C(Nc1nn[nH]n1)c1nc(-c2ccccc2)cc(=O)[nH]1,> 11.4,2.85,3.98 µM (active),0.574,-4.08,> 46,> 9.22,inactive,inactive,
CCOC(=O)c1c(C)c(C)n2c1NC(=O)C2,> 11.4,3.42,2 µM (active),-19.4,-3.92,> 46,> 9.22,inactive,inactive,
CCN(CCO)C[C@H]1CCC[C@H]2CCCC[C@@H]21,> 11.4,16.9,5.01 µM (active),0.328,4.97,> 46,> 9.22,inactive,inactive,
O=C(O)[C@@H]1[C@@H](C(=O)NCc2ccccn2)[C@@H]2C=C[C@@H]1O2,> 11.4,-9.66,,-3.89,-3.58,> 46,> 9.22,inactive,inactive,-0.1% [at 2.29 µM]
CC(C)C(=O)Cc1ccc2ccccc2n1,> 11.4,-4.8,3.16 µM (active),12.2,3.27,> 46,> 9.22,inactive,inactive,
CC(C)(C)OC(=O)[C@H]([C@@H]1N[C@@H](C(=O)O)C(C)(C)S1)N1C(=O)c2ccccc2C1=O,> 11.4,-0.34,,-5.29,3.62,> 46,> 9.22,inactive,inactive,-1.4% [at 2.29 µM]
CC1CCC(C(=O)O)([C@H](Br)C(=O)O)CC1 (some centres undefined),> 11.4,-2.54,inactive,13.7,8,> 46,> 9.22,inactive,inactive,
ClC(Cl)(Cl)C(N1CCN(c2ccccc2)CC1)N1CCN(c2ccccc2)CC1,> 11.4,-0.388,,-2.17,-6.12,> 46,> 9.22,inactive,inactive,-14.9% [at 2.29 µM]
Oc1ccc2ccccc2c1C=NCc1c(O)ccc2ccccc12,> 11.4,-5.07,1.58 µM (active),12.6,-21.2,> 46,> 9.22,inactive,inactive,

SMILES,Potency [1] [µM],"activity change, negative = inhibition [2] [%]",Potency [3],"activity change, negative = inhibition [4] [%]","activity, negative = inhibition [5] [%]",Potency [6] [µM],Potency [7] [µM],Potency [8],Potency [9],"activity change, negative = inhibition [3]"
O=P(O)(CCP(=O)(O)c1ccccc1)c1ccccc1,> 11.4,-9.71,inactive,12.9,1.66,> 46,> 9.22,inactive,inactive,
Nc1nc(N)c2[nH]cnc2n1 (tested in a mixture with another compound),> 11.4,4.54,,20.2,4.45,> 46,> 9.22,inactive,inactive,-5.5% [at 2.29 µM]
NCc1ccc(C(=O)O)cc1,> 11.4,3.17,,6.92,-2.22,> 46,> 9.22,inactive,inactive,-4.8% [at 2.29 µM]
Nc1nc2c(C(=O)NCc3cccs3)nnn2c2cccc(Cl)c12,> 11.4,2.54,1 µM (active),-1.34,-2.31,> 46,> 9.22,inactive,inactive,
Oc1ccccc1CNCc1ccccc1O,> 11.4,-4.9,inactive,-12.2,-8.46,> 46,> 9.22,inactive,inactive,
Cc1nc2cccc([N+](=O)[O-])c2n1CCCN(C)C,> 11.4,11.7,inactive,12.7,9.88,> 46,> 9.22,inactive,inactive,
CN(C)CN1C(=O)S/C(=C2/C(=O)N(CN(C)C)c3ccccc32)C1=O,> 11.4,-4.12,0.794 µM (active),9.46,-0.139,> 46,> 9.22,inactive,inactive,
O=C(O)C(Cc1ccccc1-c1ccccc1)C(=O)O,> 11.4,12.3,inactive,3.57,-0.388,> 46,> 9.22,inactive,inactive,
CN(CC(=O)O)CC(=O)O,> 11.4,-6.97,,11.1,2.4,> 46,> 9.22,inactive,inactive,-5.9% [at 2.29 µM]
C/C(=N/O)[C@@H]1C[C@H](CC(=O)O)C1(C)C,> 11.4,10.6,inactive,9.94,18.2,> 46,> 9.22,inactive,inactive,
C[N+](C)(C)c1ccc([C@H](N)C(=O)O)cc1,> 11.4,-0.163,inactive,-21.6,0.0481,> 46,> 9.22,inactive,inactive,
C[N+](C)(N)Cc1csc(-c2ccc(Cl)cc2)n1,> 11.4,8.47,,-11.8,0.559,> 46,> 9.22,inactive,inactive,-4.2% [at 2.29 µM]
C[C@H](CN(C)C)C(=O)c1ccccc1C(=O)O,> 11.4,-1.25,inactive,-1.83,14.8,> 46,> 9.22,inactive,inactive,
Cn1ncc2c(Cl)ncnc21,> 11.4,2.44,inactive,17.9,13.8,> 46,> 9.22,inactive,inactive,
O=C(O)c1c2c(c(O)c3c1CN(C1CCCCC1)CO3)OCN(C1CCCCC1)C2,> 11.4,4.96,inactive,29.1,0.651,> 46,> 9.22,inactive,inactive,
